According to PubChem BioAssay AID1159580 (chemical genetic matrix, 2015):
Out of some 5,500 compounds screened, about 2,000 (36%) were called active. Inconclusive results (about 18%) are left out. This is one part of the list. Values without a mark were called inactive. Cut-off read from the data, not from the text of the source: active = normalized growth mostly below about 0.91 (no sharp cut-off); inconclusive = no clear call, values can overlap the other calls; inactive = mostly above about 0.92.

Assay: chemical genetic growth profiling, strain panel (AID 1159580);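 note: tested at 20 µM; growth read once vehicle control cultures reached saturation at 30 °C; 1 = growth at the plate median or of vehicle wells; lower values mean less growth of the strain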
Settings: S. cerevisiae deletion strains, growth OD
[1] = locus YDL101C, strain DUN1, active compounds read low
[2] = locus YHR030C, strain SLT2, active compounds read low
[3] = locus YAL013W, strain DEP1, active compounds read low
[4] = locus YBR229C, strain ROT2, active compounds read low
[5] = locus YCL061C, strain MRC1, active compounds read low
[6] = locus YDR150W, strain NUM1, active compounds read low
[7] = locus YEL061C, strain CIN8, active compounds read low
[8] = locus YGR078C, strain PAC10, active compounds read low
[9] = locus YHR087W, strain rtc3, active compounds read low
[10] = locus YJR043C, strain POL32, active compounds read low
[11] = locus YJR075W, strain HOC1, active compounds read low
[12] = locus YLR039C, strain RIC1, active compounds read low
[13] = locus YLR058C, strain SHM2 (second series), active compounds read low
[14] = locus YLR085C, strain ARP6, active compounds read low
[15] = locus YLR262C, strain YPT6, active compounds read low
[16] = locus YML094W, strain GIM5, active compounds read low
[17] = locus YMR219W, strain ESC1, active compounds read low
[18] = locus YMR263W, strain SAP30, active compounds read low
[19] = locus YNL153C, strain GIM3, active compounds read low
[20] = locus YNL298W, strain CLA4 (second series), active compounds read low
[21] = locus YNL322C, strain KRE1, active compounds read low
[22] = locus YNR030W, strain Alg12, active compounds read low
[23] = locus YOL006C, strain TOP1, active compounds read low
[24] = locus YPL055C, strain LGE1, active compounds read low
[25] = locus YPL241C, strain CIN2, active compounds read low
[26] = locus YPR135W, strain CTF4, active compounds read low

## O=C(CSc1nnnn1-c1ccccc1)c1ccccc1
Locus YAR019C, strain CDC15, active compounds read low
  normalized growth: 0.96
Locus YBL105C, strain PKC1, active compounds read low
  normalized growth: 0.958
Locus YBR135W, strain CKS1, active compounds read low
  normalized growth: 0.958
Locus YBR136W, strain MEC1, active compounds read low
  normalized growth: 0.955
Locus YBR160W, strain CDC28, active compounds read low
  normalized growth: 0.957
Locus YDL017W, strain CDC7, active compounds read low
  normalized growth: 0.962
Locus YDL028C, strain MPS1, active compounds read low
  normalized growth: 0.949
[1]
  normalized growth: 0.983
Locus YDL108W, strain KIN28, active compounds read low
  normalized growth: 0.947
Locus YDL132W, strain cdc53, active compounds read low
  normalized growth: 0.954
Locus YDL214C, strain PRR2, active compounds read low
  normalized growth: 0.734
Locus YDR052C, strain DBF4, active compounds read low
  normalized growth: 0.966
Locus YDR054C, strain cdc34, active compounds read low
  normalized growth: 0.908
Locus YDR226W, strain ADK1, active compounds read low
  normalized growth: 0.959
Locus YDR477W, strain SNF1, active compounds read low
  normalized growth: 0.663 (active)
Locus YER123W, strain YCK3, active compounds read low
  normalized growth: 0.677
Locus YER133W, strain GLC7, active compounds read low
  normalized growth: 0.775
Locus YFL009W, strain cdc4, active compounds read low
  normalized growth: 0.949
Locus YFL029C, strain CAK1, active compounds read low
  normalized growth: 0.949
Locus YFR003C, strain YPI1, active compounds read low
  normalized growth: 0.96
Locus YFR019W, strain FAB1, active compounds read low
  normalized growth: 0.752 (active)
Locus YFR028C, strain CDC14, active compounds read low
  normalized growth: 0.959
Locus YGR040W, strain KSS1, active compounds read low
  normalized growth: 0.655 (active)
Locus YGR052W, strain FMP48, active compounds read low
  normalized growth: 0.587 (active)
Locus YGR092W, strain DBF2, active compounds read low
  normalized growth: 0.431 (active)
[2]
  normalized growth: 0.397 (active)
Locus YHR079C, strain IRE1, active compounds read low
  normalized growth: 0.437 (active)
Locus YHR082C, strain KSP1, active compounds read low
  normalized growth: 0.698
Locus YHR205W, strain SCH9, active compounds read low
  normalized growth: 0.661
Locus YIL147C, strain SLN1, active compounds read low
  normalized growth: 0.948
Locus YJL095W, strain BCK1, active compounds read low
  normalized growth: 0.415 (active)
Locus YJL128C, strain PBS2, active compounds read low
  normalized growth: 0.948
Locus YJL157C, strain FAR1, active compounds read low
  normalized growth: 0.664 (active)
Locus YJR016C, strain ILV3, active compounds read low
  normalized growth: 0.965
Locus YJR066W, strain TOR1 (second series), active compounds read low
  normalized growth: 0.182 (active)
Locus YJR066W, strain TOR1, active compounds read low
  normalized growth: 0.486
Locus YKL048C, strain ELM1, active compounds read low
  normalized growth: 0.799 (active)
Locus YKL067W, strain YNK1, active compounds read low
  normalized growth: 0.662 (active)
Locus YKL101W, strain HSL1, active compounds read low
  normalized growth: 0.641 (active)
Locus YKL193C, strain SDS22, active compounds read low
  normalized growth: 0.952
Locus YKL203C, strain TOR2, active compounds read low
  normalized growth: 0.573 (active)
Locus YLR113W, strain HOG1, active compounds read low
  normalized growth: 0.618 (active)
Locus YLR133W, strain CKI1, active compounds read low
  normalized growth: 0.6 (active)
Locus YLR403W, strain SFP1, active compounds read low
  normalized growth: 0.663
Locus YML070W, strain DAK1, active compounds read low
  normalized growth: 0.608 (active)
Locus YMR001C, strain CDC5, active compounds read low
  normalized growth: 0.95
Locus YMR205C, strain PFK2 (second series), active compounds read low
  normalized growth: 0.696 (active)
Locus YMR277W, strain FCP1, active compounds read low
  normalized growth: 0.946
Locus YNL006W, strain LST8, active compounds read low
  normalized growth: 0.951
Locus YNL020C, strain ARK1, active compounds read low
  normalized growth: 0.61 (active)
Locus YNL161W, strain CBK1, active compounds read low
  normalized growth: 0.965
Locus YNL183C, strain NPR1, active compounds read low
  normalized growth: 0.505 (active)
Locus YNL207W, strain RIO2, active compounds read low
  normalized growth: 0.93
Locus YNL222W, strain SSU72, active compounds read low
  normalized growth: 0.968
Locus YNL307C, strain MCK1 (second series), active compounds read low
  normalized growth: 0.259 (active)
Locus YOL078W, strain AVO1, active compounds read low
  normalized growth: 0.941
Locus YOL136C, strain PFK27, active compounds read low
  normalized growth: 0.529 (active)
Locus YOR061W, strain CKA2, active compounds read low
  normalized growth: 0.708
Locus YOR119C, strain RIO1, active compounds read low
  normalized growth: 0.61 (active)
Locus YOR231W, strain MKK1, active compounds read low
  normalized growth: 0.448 (active)
Locus YOR329C, strain SCD5, active compounds read low
  normalized growth: 0.959
Locus YPL031C, strain PHO85, active compounds read low
  normalized growth: 0.571 (active)
Locus YPL153C, strain RAD53, active compounds read low
  normalized growth: 0.538 (active)
Locus YPL204W, strain HRR25, active compounds read low
  normalized growth: 0.524 (active)
Locus YPL209C, strain IPL1, active compounds read low
  normalized growth: 0.964
Locus YPL256C, strain CLN2, active compounds read low
  normalized growth: 0.758 (active)
Locus YPR025C, strain CCL1, active compounds read low
  normalized growth: 0.961
Locus YPR106W, strain ISR1, active compounds read low
  normalized growth: 0.972
Locus YPR111W, strain DBF20, active compounds read low
  normalized growth: 0.964
Strain NNK1, active compounds read low
  normalized growth: 0.973
Strain TSCII, active compounds read low
  normalized growth: 0.948

## O=C(CSc1nnnn1-c1ccccc1)NC1Cc2ccccc2C1
[3]
  normalized growth: 1.02
[4]
  normalized growth: 0.998
[5]
  normalized growth: 1.02
[1]
  normalized growth: 1
Locus YDL134C, strain PPH21, active compounds read low
  normalized growth: 1
[6]
  normalized growth: 0.988
[7]
  normalized growth: 0.988
[8]
  normalized growth: 1.02
[2]
  normalized growth: 1.02
[9]
  normalized growth: 0.99
[10]
  normalized growth: 1.04
[11]
  normalized growth: 1.01
[12]
  normalized growth: 1.07
[13]
  normalized growth: 0.996
[14]
  normalized growth: 0.991
[15]
  normalized growth: 1.07
[16]
  normalized growth: 0.999
[17]
  normalized growth: 0.996
[18]
  normalized growth: 1
Locus YMR307W, strain GAS1, active compounds read low
  normalized growth: 1.06
Locus YNL128W, strain TEP1, active compounds read low
  normalized growth: 1
[19]
  normalized growth: 1.03
[20]
  normalized growth: 1.01
[21]
  normalized growth: 0.999
[22]
  normalized growth: 0.995
[23]
  normalized growth: 0.944
[24]
  normalized growth: 0.879
[25]
  normalized growth: 0.985
[26]
  normalized growth: 1.01

## CSc1nnnn1-c1c(C)cccc1C
[3]
  normalized growth: 0.998
[4]
  normalized growth: 0.973
[5]
  normalized growth: 0.996
[1]
  normalized growth: 1.02
[6]
  normalized growth: 1.02
[7]
  normalized growth: 0.972
[8]
  normalized growth: 0.982
Locus YGR229C, strain SMI1, active compounds read low
  normalized growth: 0.966
[2]
  normalized growth: 0.96
[9]
  normalized growth: 0.988
Locus YJL187C, strain SWE1, active compounds read low
  normalized growth: 0.979
[10]
  normalized growth: 0.982
[11]
  normalized growth: 0.998
Locus YKL190W, strain CNB1, active compounds read low
  normalized growth: 0.962
[12]
  normalized growth: 0.969
[13]
  normalized growth: 0.972
[14]
  normalized growth: 0.999
[15]
  normalized growth: 0.936
[16]
  normalized growth: 1.08
[17]
  normalized growth: 0.983
[18]
  normalized growth: 1
[19]
  normalized growth: 0.998
[20]
  normalized growth: 0.984
[21]
  normalized growth: 0.984
[22]
  normalized growth: 1
[23]
  normalized growth: 0.944
[24]
  normalized growth: 1.01
[25]
  normalized growth: 0.936
[26]
  normalized growth: 1.01
